Results from PubChem BioAssay AID1159580 (chemical genetic matrix, 2015).
Out of some 5,500 compounds screened, about 2,000 (36%) were called active. Inconclusive results (about 18%) are left out. Cut-off read from the data, not from the text of the source: active = normalized growth mostly below about 0.91 (no sharp cut-off); inconclusive = no clear call, values can overlap the other calls; inactive = mostly above about 0.92. The list shows a part of the results.

Assay: chemical genetic growth profiling, strain panel (AID 1159580);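 note: tested at 20 µM; growth read once vehicle control cultures reached saturation at 30 °C; 1 = growth at the plate median or of vehicle wells; lower values mean less growth of the strain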
Settings: S. cerevisiae deletion strains, growth OD

Measured: normalized growth

CCCOC(=O)c1c(-c2ccccc2)nc(CC)c(C(=O)SCC)c1CCC
inactive: locus YAL040C, strain CLN3, hits give low values 1.04 | locus YCL061C, strain MRC1 (second series), hits give low values 1 | locus YDR150W, strain NUM1, hits give low values 1.01 | locus YDR363W, strain ESC2, hits give low values 0.982 | locus YER002W, strain NOP16, hits give low values 1.01 | locus YGR078C, strain PAC10, hits give low values 0.974 | locus YNL128W, strain TEP1, hits give low values 1.09 | locus YNL153C, strain GIM3, hits give low values 1.02 | locus YNL197C, strain WHI3, hits give low values 1.02 | locus YNL224C, strain SQS1, hits give low values 1.04 | locus YNL322C, strain KRE1, hits give low values 0.993 | locus YOR083W, strain WHI5 (second series), hits give low values 1.09
